CF NFkB block: blocks PAF-induced NF-kB reporter in cystic fibrosis cells | inhibition, % at 5 µM | KKLEB NF-kB-GFP reporter, GFP fluorescence overnight | 360,000 compounds, 0.86% hits | AID 588850;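 active = at least 50% inhibition at 5 µM, scaled per plate between neutral and stimulator controls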;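 also: PAF is a Pseudomonas aeruginosa culture filtrate used as stimulus; plate controls were PAF-stimulated DMSO wells for no effect and unstimulated DMSO wells for full effect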
HIF-2a block: blocks HIF-2a reporter activity; inhibition, % at 18.8 µM; AID 624352; 786-0 RCC cells HIF-2a reporter, luciferase luminescence, overnight; 360,000 compounds, 0.72% hits;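 active = inhibition of the luminescence signal of 40% or more relative to plate controls, in a single-dose primary screen at 18.75 µM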
KKLEB cytotox: counter-screen for CF NF-kB inhibitors: cytotoxicity; KKLEB CF airway cells viability, ATPlite luminescence, overnight; active compounds read low; cells stimulated with P. aeruginosa culture filtrate; activity change (cytotoxicity), % at 5 µM; 360,000 compounds, 0.36% hits; AID 602141;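 active = corrected activity change at or below -50% at 5 µM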
Peg3 promoter: Peg3 promoter activity inhibition. HeLa PEG-Prom luciferase reporter, luminescence, overnight. 360,000 compounds, 1.7% hits. inhibition, % at 20 µM;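 active = inhibition of at least 50% at 20 µM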
TROY signal inh: TROY signaling inhibition; Q293 LMP1-TROYcd NF-kB luciferase reporter, 4 h; inhibition, % at 10 µM; AID 1347056; 360,000 compounds, 0.98% hits;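 active = compounds whose plate-normalised and pattern-corrected inhibition of the luciferase reporter signal at the single screening dose is 50% or more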
TWEAK Fn14 block: blocks TWEAK-Fn14 interaction in a reporter cell assay. inhibition, % at 10 µM. 360,000 compounds, 2% hits. TWEAK-stimulated Fn14 reporter cells, luciferase luminescence, 8 h. AID 1159606; in the data active = inhibition above about 50%
* hit, by the source's call. The list is not random: actives were taken first. Their share in the collection is about 3.9%.

SMILES | CF NFkB block | HIF-2a block | KKLEB cytotox | Peg3 promoter | TROY signal inh | TWEAK Fn14 block
CCC1CCCCN1C(=O)CSc1nnc(-c2ccc3c(c2)OCCO3)o1 (centres undefined) | 2 | -104 | -1 | -57 | -8 | -20
Cc1ccc(C)c(S(=O)(=O)/N=C2\C=C(NS(=O)(=O)c3ccccc3)C(=O)c3ccccc32)c1 | 32 | 5 | 3 | 32 | 18 | 18
O=C(CCl)N(C/C=C/c1ccccc1)c1ccc2c(c1)OCCO2 | 92* | -56 | -100* | -59 | 23 | 60*
CCOC(=O)c1c(C)oc2c1cc(O)c1ccccc12 | -15 | -37 | -5 | -303 | 27 | 74*
CCn1c(SCC(=O)Nc2nc3ccccc3s2)nnc1-c1ccc(Br)cc1 | 1 | 10 | 1 | 3 | 1 | 66*
CC[n+]1cccc(-c2nc3ccccc3s2)c1 | -5 | 29 | 1 | 8 | 64* | 69*
COCC(C)N1C(=O)Cc2c1nc(N)c1c(N)nc(N3CCN(c4ccccc4F)CC3)c(C#N)c21 (centres undefined) | 6 | 21 | -15 | 55* | -6 | 11
COc1cccc(/C=N/NC(=O)c2[nH]c(C)c(C(=O)N/N=C/c3cccc(OC)c3O)c2C)c1O | -31 | -53 | -13 | 13 | -12 | -32
COc1ccccc1NS(=O)(=O)c1cc(NC(=O)c2ccc(Cl)nc2)ccc1Cl | -14 | 20 | 15 | 50* | 72* | 102*
CCn1nc(C(=O)Nc2nc(-c3ccccn3)cs2)c2ccccc2c1=O | -17 | -4 | -4 | 51* | -7 | 3
CCOC(=O)c1ccc(NC(=O)c2ccc(C)c(S(=O)(=O)N3CCOCC3)c2)cc1 | -11 | 14 | 14 | 93* | 73* | 96*
CCCOc1ccc(/C=N/Nc2ccccc2[N+](=O)[O-])c(OCCC)c1 | 5 | -34 | 17 | -14 | 35 | 56*
O=C(C(=O)N1CCCc2ccccc21)c1cn(CC(=O)N2CCOCC2)c2ccccc12 | 0 | 5 | -14 | 8 | 0 | 31
Cc1ccc2sc(-c3ccc(NC(=O)/C=C\C(=O)O)cc3)nc2c1 | -22 | -234 | -15 | -299 | 48 | 55*
Cn1c(N2CCCC2)nc2c1c(=O)n(Cc1cccc(F)c1)c(=O)n2C | -15 | 29 | 0 | 23 | 13 | 3
O=C(Nc1nccs1)c1sc2ccccc2c1Cl | 0 | -68 | -26 | -76 | 0 | 67*
O=C(c1cc(-c2ccco2)on1)N1CCOCC1 | 11 | -119 | 1 | -89 | -48 | 8
CCCCC(=O)OCC(=O)C1(O)Cc2c(O)c3c(c(O)c2C(OC2CC(NC(=O)C(F)(F)F)C(O)C(C)O2)C1)C(=O)c1c(OC)cccc1C3=O (centres undefined) | -197 | -13 | 8 | 74* | -9 | -199
O=C(Nc1cc(Cl)cc(Cl)c1)c1ccc(Cn2c(=O)[nH]c3ccsc3c2=O)cc1 | 54* | 0 | -50* | 30 | -5 | -43
O=C(COc1ccccc1/C=C1\SC(=S)NC1=O)Nc1ccc(F)cc1 | 52* | -31 | 2 | 21 | 49 | 16
Cc1ccc(Cc2c(-c3cccc(Cl)c3)nc3cc(C)c(Br)c(C)n23)cc1 | 6 | -44 | -14 | -27 | -12 | -15
Cc1cnc(NC2=NCCC2)s1 | 6 | 1 | -31 | -6 | 7 | -2
O=C(O)c1ccc2c(c1)C(=O)N(c1cc(C(=O)O)ccc1Br)C2=O | -2 | 5 | 7 | 12 | 0 | 3
O=C(Cc1ccc(NC2=NC3CS(=O)(=O)CC3S2)cc1)NCc1ccc(Cl)cc1 (centres undefined) | 1 | 8 | 5 | 8 | 0 | 7
Cn1cc(SCC(=O)N2CCCc3ccccc32)c2ccccc21 | 5 | 10 | 5 | 0 | -13 | 8
SMILES | CF NFkB block | HIF-2a block | KKLEB cytotox | Peg3 promoter | TROY signal inh | TWEAK Fn14 block
Cc1cccc(C(P(=O)(c2ccccc2)c2ccccc2)P(=O)(c2ccccc2)c2ccccc2)n1 | 8 | 10 | 6 | 7 | -1 | 79*
COc1ccc(C(=O)Nc2ccc(S(=O)(=O)N3CCc4ccccc43)cc2)cc1 | -14 | -46 | 5 | 28 | 22 | 80*
Cc1cccc(NC(=O)CCNS(=O)(=O)c2cccc3nonc23)c1C | -15 | 14 | 2 | 6 | -18 | -12
COc1ccc2sc(N(CCCN(C)C)C(=O)c3ccc(S(=O)(=O)N4CCCC4)cc3)nc2c1 | 12 | -53 | -19 | -81 | -9 | 1
CCOc1ccc(N2CC(C(=O)Nc3ccc4c(c3)OCCO4)CC2=O)cc1 (centres undefined) | 14 | 15 | -8 | 40 | 61* | 78*
Cn1cc(C(=O)N/N=C/c2c(O)ccc3ccccc23)ccc1=O | -12 | -2 | -4 | 42 | 6 | -5
COC(=O)c1ccc(C(=O)N(Cc2ccccc2)c2ccccc2)cc1 | 13 | 1 | 3 | 19 | -6 | -1
O=S(=O)(c1ccc(Cl)c(Cl)c1)c1snnc1-c1ccccc1 | 56* | 77* | -45 | 73* | 52* | 78*
Cc1ccc(NN2C(=O)C=CC2=O)cc1 | -2 | 12 | 5 | 8 | 36 | 53*
CCOc1cc(C2c3c(n[nH]c3C)C(=O)N2c2ccc(Br)cc2)ccc1O (centres undefined) | 0 | -21 | -7 | -25 | 50* | 40
COc1ccc(N2C(=O)CC(Sc3nnc(-c4ccccc4)o3)C2=O)cc1 (centres undefined) | 26 | 4 | 5 | 85* | -10 | -7
OC1CCN(c2c3c(nc4cc(-c5cccc(F)c5)nn24)CCCC3)CC1 | 4 | -109 | -32 | -90 | 15 | 27
C=CCOc1ccccc1CNc1ccccc1C | -5 | -23 | -1 | -11 | 18 | 69*
CCCC(C(=O)NC(C)(C)C)N(CC1CCCO1)C(=O)CNS(=O)(=O)c1ccc(F)cc1 (centres undefined) | 3 | 12 | -3 | -8 | -5 | 85*
COc1ccc(CC(=O)NCc2ccccc2)cc1OC | -3 | 19 | -7 | 16 | -15 | 3
CCOc1ccc(N(CC(=O)Nc2c(C)cccc2C)S(=O)(=O)c2c(C)[nH]c(=O)[nH]c2=O)cc1 | 27 | 13 | -2 | -8 | 12 | 80*
CC1Cc2ccccc2N1C(=O)Cn1nnc(-c2ccccc2NC(=O)C2CCC2)n1 (centres undefined) | -7 | 4 | 1 | 25 | 59* | 45
CCOc1ccc(N(C(=O)c2snc(C(N)=O)c2N)C(CC)C(=O)NC2CCCC2)cc1 (centres undefined) | -4 | 8 | 5 | 10 | 4 | 10
c1ccc(-c2nc(-c3ccncc3)no2)cc1 | -5 | -227 | 2 | -255 | -44 | -4
O=C(/C=C/c1ccccc1O)c1ccco1 | 14 | -16 | 3 | 10 | -34 | 23
CCN(CC)S(=O)(=O)c1cccc(C(=O)/C=C2/N(C)c3ccccc3C2(C)C)c1 | 10 | -15 | -8 | 24 | 33 | 61*
O=Nc1ccc(O)c2ncccc12 | 72* | -3 | -51* | 76* | -14 | 55*
CCN1CCN(c2ccc(NC(=O)c3cc4ccccc4cc3OC)cc2C)CC1 | -4 | -270 | 12 | -27 | 15 | -39
COc1ccc(OC)c(/C=C/C(=O)N2CCCc3ccccc32)c1 | -12 | -87 | 4 | -57 | -21 | -33
